PubChem BioAssay (NCI)
Compounds without any hit were thinned out: in the full panel of roughly 79,000, 15% have a hit. Unmarked numbers belong to inactive results. Activity calls are given as the source filed them. No stated cut-off is given here; in the data, active means growth inhibition above about 70%; inactive means the rest.

Tests used:
[1] = NCI Yeast Anticancer Drug Screen. Data for the rad50 strain (AID 155);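 further: 0% = growth of vehicle-only cultures of the same strain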; conditions: S. cerevisiae rad50 strain growth inhibition, stronger effect = higher value
Procedure, shortened: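 Vehicle-treated cultures provide the reference for the growth inhibition reported for compound-exposed, repair-deficient yeast.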

[2] = NCI Yeast Anticancer Drug Screen. Data for the mec2-1 strain (AID 157); conditions: S. cerevisiae mec2-1 strain, stronger effect = higher value
Procedure, shortened: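 Cells of the genetically defined mec2-1 yeast strain are incubated with test compound. Inhibition of growth is calculated against vehicle-treated controls.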

[3] = NCI Yeast Anticancer Drug Screen. Data for the sgs1 mgt1 strain (AID 161);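 further: 0% = growth of cultures given vehicle only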; conditions: S. cerevisiae sgs1 mgt1 strain, stronger effect = higher value
Procedure, shortened: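 Genetically altered yeast, compound exposure, growth inhibition relative to vehicle.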

[4] = NCI Yeast Anticancer Drug Screen. Data for the cln2 rad14 strain (AID 165);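 further: 0% = growth equal to vehicle treated cultures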; conditions: S. cerevisiae cln2 rad14 strain, stronger effect = higher value
Procedure, shortened: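 The screen exposed genetically defined yeast (cln2 rad14) to test compounds and scored growth inhibition relative to vehicle-treated controls.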

[5] = NCI Yeast Anticancer Drug Screen. Data for the bub3 strain (AID 167); conditions: S. cerevisiae bub3 mutant strain, stronger effect = higher value
Procedure, shortened: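 Mutant yeast screening strain plus compound; vehicle-treated cultures serve as the 0% inhibition reference.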

[6] = NCI Yeast Anticancer Drug Screen. Data for the mlh1 rad18 strain (AID 175); conditions: S. cerevisiae mlh1 rad18 strain growth inhibition, stronger effect = higher value
Procedure, shortened: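 Compound-treated yeast growth, normalised to vehicle controls. Strain bears defined DNA repair mutations.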

[7] = at 5.0 µM (retest, dose inferred, filed as 0.5)
[8] = at 50.0 µM (retest, dose inferred, filed as 5.0)

SMILES | growth inhibition [1, 7] | growth inhibition [1, 8] | growth inhibition ([1]; at 50.0 µM) | growth inhibition [2, 7] | growth inhibition [2, 8] | growth inhibition ([2]; at 50.0 µM) | growth inhibition [3, 7] | growth inhibition [3, 8] | growth inhibition ([3]; at 50.0 µM) | growth inhibition [4, 7] | growth inhibition [4, 8] | growth inhibition ([4]; at 50.0 µM) | growth inhibition [5, 7] | growth inhibition [5, 8] | growth inhibition ([5]; at 50.0 µM) | growth inhibition [6, 7] | growth inhibition [6, 8] | growth inhibition ([6]; at 50.0 µM)
CC(NC(=O)C(NC(=O)C(NC(=O)C(F)(F)F)C(C)C)C(C)C)C(=O)Oc1c(Cl)c(Cl)c(Cl)c(Cl)c1Cl (configuration not stated) | 5% | 70% (active) | 59% | 6% | 62% | 86.7% (active) | 21% | 80% (active) | 82.9% (active) | 10% | 68% | 77.7% (active) | -20% | 65% | 85.6% (active) | 28% | 83% (active) | 78.7% (active)
Cc1ccc(C)c(N2C(=O)C(=O)c3c(C)ccc(C)c32)c1 | 12% | 96% (active) | 99% (active) | 13% | 66% | 99% (active) | 12% | 98% (active) | 97.7% (active) | 27% | 23% | 89.8% (active) | 8% | 10% | 97.8% (active) | 14% | 80% (active) | 98.8% (active)
CCN(CC)CCCNc1c2c(Cl)cc(Cl)cc2nc2nc(=O)[nH]c(C)c12 | 9% | 12% | 8.75% | 8% | 16% | 0.9% | -28% | 6% | 8.8% | -13% | 4% | 39% | -19% | 8% | 34.5% | 7% | 17% | 42.2%
O=C(N/N=C/c1ccccn1)c1ccccc1[O-].O=C(N/N=C/c1ccccn1)c1ccccc1[O-].[Co+2] | 5% | 0% | 38.2% | 21% | 0% | 48.1% | 13% | 5% | 42.5% | 14% | 2% | 72.8% (active) | 17% | 2% | 99.2% (active) | 18% | -2% | 66.8%
N=C1C=CC(=C(c2ccc(N)cc2)c2ccc(N)cc2)C=C1 | -2% | 99% (active) | 98.8% (active) | 24% | 98% (active) | 98.5% (active) | 8% | 97% (active) | 97.8% (active) | -15% | 93% (active) | 96.8% (active) | 12% | 98% (active) | 98.3% (active) | -4% | 97% (active) | 97.4% (active)
CC(C)c1cc2c(cc1O)C(O)C1(O)CCCC(C)(C)[C@H]1CC2 (some centres not stated) | -6% | 99% (active) | 91.4% (active) | -1% | 100% (active) | 93.7% (active) | -1% | 99% (active) | 93% (active) | -11% | 99% (active) | 91.6% (active) | 6% | 99% (active) | 93% (active) | -3% | 99% (active) | 91.8% (active)
CCCCCCCCCCCC(=O)OCCOC(=O)CCCCCCCCCCC | -8% | -5% | -5.95% | -1% | -12% | -11.3% | -22% | -7% | -20.6% | 1% | -5% | -4% | 2% | -12% | -3.35% | 3% | -6% | 7.4%
COC(=O)C1CCN(Cc2ccccc2)CC1=O (configuration not stated) | 38% | 57% | 89.3% (active) | 48% | 51% | 92.1% (active) | 77% (active) | 100% (active) | 93.2% (active) | 83% (active) | 100% (active) | 90% (active) | 81% (active) | 98% (active) | 90% (active) | 37% | 47% | 89.9% (active)
O=C1c2ccccc2C(=O)N1/N=C\c1ccccc1[N+](=O)[O-] | 1% | 75% (active) | 89% (active) | -2% | 41% | 4.9% | 3% | 96% (active) | -3.8% | -5% | 32% | -29.1% | -3% | 85% (active) | 3.75% | -3% | 93% (active) | 0.5%
Clc1ccc2nc3ccccc3nc2c1 | -31% | 96% (active) | 94.7% (active) | 26% | 67% | 86.8% (active) | -5% | 81% (active) | 79.6% (active) | -9% | 79% (active) | 80.7% (active) | 21% | 78% (active) | 92.3% (active) | -4% | 94% (active) | 93.8% (active)
Cc1cc2nc(-c3ccccc3[N+](=O)[O-])[nH]c2cc1C | -3% | 20% | 21.6% | -7% | 7% | -0.15% | -6% | 61% | 41.1% | -3% | -1% | -73.7% | 6% | 55% | 16.3% | 2% | 56% | 3.2%
CCOC(=O)c1sc2[n+](c1C)C(=O)/C(=C/c1ccc([N+](=O)[O-])cc1)S2 | 4% | 71% (active) | 95.5% (active) | 4% | 74% (active) | 96.9% (active) | 16% | 86% (active) | 97% (active) | -4% | 79% (active) | 90.5% (active) | -23% | 46% | 96.8% (active) | 23% | 89% (active) | 97% (active)
O=C(OCc1ccccc1)N(CCCCN(CCCNCc1ccccc1)C(=O)OCc1ccccc1)CCCNCc1ccccc1 | 11% | 99% (active) | 90.3% (active) | 22% | 100% (active) | 93.2% (active) | 10% | 100% (active) | 91.7% (active) | 3% | 99% (active) | 90% (active) | 29% | 99% (active) | 91.8% (active) | 28% | 99% (active) | 91.2% (active)
O=C(O)C(O)C(O)C(O)C(O)CO.[Ag] (configuration not stated) | 99% (active) | 98% (active) | 99.2% (active) | 99% (active) | 99% (active) | 99.3% (active) | 99% (active) | 99% (active) | 99.5% (active) | 99% (active) | 98% (active) | 99.3% (active) | 99% (active) | 98% (active) | 99.3% (active) | 99% (active) | 98% (active) | 99% (active)
O=C1C=C/C(=C(/c2ccc(O)c(O)c2)c2ccccc2S(=O)(=O)O)C=C1O | 1% | 0% | 11.8% | 2% | -25% | -0.5% | -2% | 2% | 5.3% | 5% | -2% | 15.9% | -40% | -3% | -1.5% | 2% | 4% | 1.75%
C=C1C(=O)O[C@@H]2C[C@@]3(C)CCC[C@H](C)C3=C[C@H]12 (tested in a mixture with another compound) | 9% | 96% (active) | 91.8% (active) | 14% | 97% (active) | 93% (active) | 4% | 97% (active) | 92.3% (active) | 30% | 91% (active) | 90% (active) | 13% | 98% (active) | 91.2% (active) | 19% | 98% (active) | 91.5% (active)
NS(=O)(=O)c1ccc(Nc2c3ccccc3nc3c(C(=O)NC(CO)(CO)CO)cccc23)cc1 | -14% | 24% | 18.9% | -11% | -10% | -1% | -5% | -13% | 15.3% | 25% | -10% | 45.5% | -9% | -8% | 12.9% | -14% | 9% | 15.9%
Cc1cc(=O)[nH]c2cc3oc4ccccc4c3cc12 | 30% | 94% (active) | 95.2% (active) | -5% | 39% | 32.4% | 11% | 40% | 17.6% | 9% | 36% | 68.1% | -13% | 45% | 81% (active) | 23% | 80% (active) | 78.9% (active)
N#CCCN(C(=S)Nc1ccc(Cl)c(Cl)c1)C1CCCCC1 | 2% | 91% (active) | 78.9% (active) | 0% | 91% (active) | 79.7% (active) | 2% | 90% (active) | 86.3% (active) | -1% | 83% (active) | 71.9% (active) | 2% | 88% (active) | 79.2% (active) | 3% | 90% (active) | 75.1% (active)
